# Experimental data taken from PubChem BioAssay (NCATS).
# Inconclusive results are not listed. Activity calls are given as the source filed them. Calls follow the shape of the full dose curve; tested in HEK293 reporter line.
# Experiment: qHTS for Inhibitors of the Functional Ribonucleoprotein Complex (vRNP) of Lassa (LASV) Arenavirus: LASV Primary Screen - GLuc reporter signal (AID 1347082); also: nearly all actives have a fitted effect of over 60% in size
# Settings: LASV minigenome vRNP, Gaussia luciferase reporter; series mostly up to 57.5 µM; activity change, negative = inhibition: at the top concentration
# % is scaled to controls: 0 for no effect and ±100 for the full control effect.
Structure (SMILES),"activity change, negative = inhibition",Potency
O=C(O)c1cc(=O)c2ccccc2o1,-13.7% (inactive),–
CC(C(=O)O)c1ccc(C(=O)c2ccccc2)s1 (stereo not drawn),0.834% (inactive),–
CCCCCCCCCCCCOCCO,-17.3% (inactive),–
Cc1cc(C)nc(NS(=O)(=O)c2ccc(N)cc2)n1,12.4% (inactive),–
CCOC(=O)C1=C(C)NC(C)=C(C(=O)OC)C1c1cccc([N+](=O)[O-])c1 (stereo not drawn),–,inactive
O=C1CC(c2ccc(Cl)cc2)CC(=O)N1,0.0964% (inactive),–
Cc1cc(O)cc(C)c1Cl,-5.55% (inactive),–
CCN(CC)C(=O)c1ccc(O)c(OC)c1,–,inactive
CCCCCCCN(CC)CCCC(O)c1ccc(NS(C)(=O)=O)cc1 (stereo not drawn),-9.26% (inactive),–
CC(O)C(=O)O (stereo not drawn),6.93% (inactive),–
COc1cc(OC)c(C(=O)CCCN2CCCC2)c(OC)c1,–,inactive
NS(=O)(=O)c1ccc(C(=O)O)cc1,-3.1% (inactive),–
OC1(c2ccc(Cl)cc2)CCNCC1,-4.85% (inactive),–
Cc1cccc(C)c1NC(=O)c1cc(S(N)(=O)=O)c(Cl)cc1O,2.87% (inactive),–
O=C(O)Cc1sc(-c2ccccc2)nc1-c1ccc(Cl)cc1,0.99% (inactive),–
CN=C(NC#N)NCCSCc1nc[nH]c1C,–,inactive
CCCCOC(=O)c1ccc(O)cc1,-12.7% (inactive),–
C[N+](C)(C)CCCCCC[N+](C)(C)C,–,inactive
CC(=O)OCC1=C(C(=O)O)N2C(=O)[C@@H](NC(=O)Cc3cccs3)[C@H]2SC1,–,inactive

Structure (SMILES),"activity change, negative = inhibition",Potency
CCn1cc(C(=O)O)c(=O)c2cc(F)c(N3CCNC(C)C3)c(F)c21 (stereo not drawn),–,inactive
Clc1ccc2nsnc2c1NC1=NCCN1,–,inactive
O=C1[C@@H]2[C@H]3CC[C@H](C3)[C@@H]2C(=O)N1CCCCN1CCN(c2ncccn2)CC1,-1.93% (inactive),–
CCOC(=O)c1ccccc1O,-4.89% (inactive),–
COCCc1ccccn1,0.803% (inactive),–
O=c1cc[nH]c(=S)[nH]1,27.9% (inactive),–
CC(=O)[C@H]1CC[C@H]2[C@@H]3C[C@H](C)C4=CC(=O)CC[C@]4(C)[C@H]3[C@@H](O)C[C@]12C,20.7% (inactive),–
O=C(N/N=C/c1ccccc1O)c1ccncc1,-24.5% (inactive),–
CN=C(N)NC(=O)Nc1c(C)cccc1C,-3.97% (inactive),–
COc1cc(NS(=O)(=O)c2ccc(N)cc2)nc(C)n1,17.7% (inactive),–
O=c1[nH]c(=O)n([C@H]2C[C@H](O)[C@@H](CO)O2)cc1Br,–,inactive
OCc1ccc(Cl)cc1Cl,2.46% (inactive),–
CO/N=C(/C(=O)N[C@@H]1C(=O)N2C(C(=O)OCOC(=O)C(C)(C)C)=C(C)CS[C@H]12)c1csc(N)n1,-2.06% (inactive),–
N[C@@H](COP(=O)(O)O)C(=O)O,–,inactive
O=C(O)CN(CCN(CC(=O)O)CC(=O)O)CCN(CC(=O)O)CC(=O)O,–,inactive
CN[C@@H]1[C@H](O)[C@H](NC)[C@H]2O[C@@]3(O)C(=O)C[C@@H](C)O[C@H]3O[C@@H]2[C@H]1O,-2.54% (inactive),–
Cc1ccc(C(=O)C(C)CN2CCCCC2)cc1 (stereo not drawn),6.66% (inactive),–
CCc1cccc(CC)c1NC(=O)CN(CC(=O)O)CC(=O)O,10.8% (inactive),–
O=C(O)c1cc(=O)c2c(OCC(O)COc3cccc4oc(C(=O)O)cc(=O)c34)cccc2o1,–,inactive
